Source: PubChem (National Center for Advancing Translational Sciences (NCATS))
An excerpt weighted towards active compounds, which were near 21% of everything screened.
CHX counter = Cycloheximide Counterscreen for Small Molecule Inhibitors of Shiga Toxin | cell reporter, cycloheximide protein synthesis inhibition counterscreen | max response, % | actives 12% (n = 300,000); in the data active means max response mostly above about 13%, no sharp cut-off; inactive means mostly below about 14%; further: read at 38.3 µM for the half of the compounds with a filed dose; 0% is about no effect
NS1 inh = qHTS Assay for Inhibitors of Influenza NS1 Protein Function; Potency, µM (series often up to 46.1 µM), inactives show top-dose activity, positive = more growth; actives 0.4% (n = 270,000); calls by dose curve; further: potency means the concentration at half of the fitted maximal effect; actives are rising curves; nearly all actives have a fitted effect of over 50% in size
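S. cerevisiae expressing influenza A NS1, grown in glucose, washed, then diluted 1:100 into pH 6.0 -URA galactose medium with 23 nl compound. Growth recovery read as OD600; NS1-free strain serves as control.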
Pf growth 48h = Primary qHTS for delayed death inhibitors of the malarial parasite plastid, 48 hour incubation; P. falciparum luciferase growth in erythrocytes, 48 h; AID 504832, 2011; Potency, µM (top dose mostly 28.7 µM), for inactives: at the highest dose activity change, negative = inhibition, hits mostly inhibitors; actives 5.9% (n = 310,000); further: potency means the concentration at half of the fitted maximal effect; on the % scale 0 is the no-effect control and ±100 the full control effect
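A one-generation exposure of luciferase-tagged malaria parasites in RPMI 1640/Albumax erythrocyte culture, 37 C and 5% CO2. Inhibition is inferred from decreased luminescence after adding detection reagent.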
Pf growth 96h = Primary qHTS for delayed death inhibitors of the malarial parasite plastid, 96 hour incubation; P. falciparum luciferase reporter growth, 96 h; Potency, µM (highest dose often 28.7 µM), inactives show at the highest dose activity change, negative = inhibition, most hits filed as inhibitors; actives 6.9% (n = 320,000); AID 504834, 2011; further: potency means the concentration at half of the fitted maximal effect; on the % scale 0 is the no-effect control and ±100 the full control effect
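Plates of compound plus infected erythrocytes (2% hematocrit, 0.05% parasitemia final) incubate 96 hours, 37 C, 5% CO2. Detection reagent added; reduced luminescence from the parasites' luciferase reporter flags inhibition.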
SARS PLP yeast = qHTS of Yeast-based Assay for SARS-CoV PLP; S. cerevisiae expressing SARS-CoV PLpro, growth rescue; Potency, µM (titrated, usually from 32.9 µM), for the others: at the highest dose activity, positive = growth rescue, actives largely listed as activators; actives 0.19% (n = 330,000); AID 485353, 2010; calls by dose curve; further: potency means the concentration at half of the fitted maximal effect; 0% is about no effect; nearly all actives have a fitted effect of over 55% in size
Shiga inhibitor = A qHTS for Small Molecule Inhibitors of Shiga Toxin; Vero cells, Shiga toxin protein synthesis inhibition reporter; inhibition, % at 38.7 µM; actives 9.2% (n = 290,000); AID 2315, 2010; in the data active means inhibition mostly above about 28%, no sharp cut-off; inactive means mostly below about 43%; further: 0% is about no effect
The depositor's hits bear a star; i = inactive; ? = inconclusive; / = no result given; + = active, no number. Unless noted, the call rests on the fitted dose curve; in most records, active means well fitted inhibition curve with a large enough effect; inconclusive means small, poorly fitted or top-dose-only effect, or another doubt; inactive means no such curve, though single readings can be large or run the other way.

SMILES | CHX counter | NS1 inh | Pf growth 48h | Pf growth 96h | SARS PLP yeast | Shiga inhibitor
COc1cc(Cl)c(S(=O)(=O)NCCN2CCOCC2)cc1Cl | 7 | 1% | 13% | / | 2% | 4
O=C(Nc1ccccc1Oc1ccccc1)c1ccccc1F | -3 | -26% | ? | -3% | -24% | -2
Cc1cc(C)n2ncc(C(=O)Nc3cccc(O)c3)c2n1 | 10 | 14% | 6% | 12% | 2% | -18
COc1ccc2cc(CN(Cc3ccco3)Cc3nnnn3C3CCCCC3)c(=O)[nH]c2c1 | 1 | 4% | ? | 8% | -9% | -9
CN(C)c1ccc(Nc2ncnc3ccc(Br)cc23)cc1 | -3 | -73% | 29% | 0% | -9% | /
Cn1c(SCC(=O)NCc2ccco2)nnc1-c1ccc(S(=O)(=O)N2CCOCC2)cc1 | -5 | 6% | -10% | 12µM* | 6% | 4
O=C(CN(C(=O)c1csnn1)c1cccc(Cl)c1)NCCc1ccccc1 | -2 | 2% | 19% | 25% | 2% | -5
N#Cc1ccc(C(=O)OCC(=O)N2CCOCC2)cc1 | -4 | -1% | 22% | 35% | 10% | -6
Cc1onc(-c2ccccc2)c1C(=O)OCc1nnc(-c2ccc([N+](=O)[O-])cc2)o1 | / | / | -7% | -9% | 1% | /
OC(CNCc1ccccc1)Cn1ccc2ccccc21 (centres undefined) | -6 | 15% | 9.3µM* | ? | 10% | -17
C=CCNC(=O)c1ccc(NC(=O)C2=CSCCO2)cc1 | 23* | -6% | 25% | -84% | -4% | 30
O=C(Nc1cccc(F)c1)c1ccco1 | 29* | -5% | 110% | 7% | 0% | 42*
CCOc1ccc(OCCN2C(=O)c3ccccc3C2=O)cc1 | -4 | -10% | ? | 13µM* | -2% | -19
Cc1c(C(=O)NCCCN2CCCC2=O)oc2ccc(S(=O)(=O)N3CCOCC3)cc12 | -1 | -18% | -14% | / | 0% | -4
COc1cccc(C2c3c(C)nn(-c4ccc([N+](=O)[O-])cc4)c3N=C3C(=O)Nc4ccccc4N32)c1 (centres undefined) | 1 | / | ? | ? | 0% | -9
C/C(=N\Nc1ccc(Cl)c(C(=O)O)c1)c1ccccn1 | 94* | 5% | 56% | 61% | -4% | 138*
Clc1cccc(CSc2ncn(-c3ccccc3)n2)c1 | 23* | -21% | 27% | 44% | -35% | 35*
N#CCC(=O)Nc1ccc(C(=O)OCC(=O)Nc2ccc3ccccc3c2)cc1 | / | / | 13µM* | -14% | -3% | /
CC/C(=N\NC(=O)c1ccc2c(c1)OCO2)c1ccccc1 | 37* | -4% | 63% | ? | 7% | 46*
Cc1cccc(NC(=O)CSCC(=O)OCc2ccccn2)c1 | / | / | 1% | 35% | -1% | /
COc1ccc(NC(=O)Cc2ccccc2)cc1 | 30* | 0% | 105% | ? | -8% | 38*
C=CCOc1ccccc1CNc1ccc2c(c1)OCCO2 | 27* | / | 64% | -48% | -4% | 53*
CSc1ccc(CNc2ccccc2)cc1 | 29* | -6% | 53% | 3% | 1% | 61*
O=C(CCS(=O)(=O)c1cccs1)N1CCN(c2ccc(F)cc2)CC1 | 41* | -11% | 25% | 16% | -25% | 79*
Cc1ccc(-c2cc(C(F)F)nc(N3CCOCC3)n2)cc1 | 1 | -2% | ? | ? | -3% | 24
SMILES | CHX counter | NS1 inh | Pf growth 48h | Pf growth 96h | SARS PLP yeast | Shiga inhibitor
O=C(Nc1nc2c(Cl)cccc2s1)C1CC1 | 15 | -45% | 29% | 38% | -32% | 27
C#CC1(O)CC(C)NCC1(C)CCC#N (centres undefined) | -3 | 0% | 11% | 5% | -1% | -15
Cc1ccccc1Cn1c(O)c(N=NC(=S)Nc2ccccc2F)c2ccccc21 | 1 | / | 1.5µM* | 6% | -4% | -14
Nc1nnc(SCc2ccc(Cl)cc2)s1 | 14 | 17% | 56% | -6% | 11% | +
O=C(Nc1ccc([N+](=O)[O-])cc1)c1ccccc1 | 47* | 7% | 107% | ? | -2% | 73*
Cc1ccccc1OCC(=O)N/N=C/c1ccccn1 | 11 | / | -13% | 14% | -1% | 35*
COc1cc2c(-c3ccc4cc[nH]c4c3)c(-c3ccc(C#N)cc3)oc(=O)c2cc1OC | / | / | 9.3µM* | ? | -1% | /
COc1ccccc1Cc1nc2ccccc2n1S(=O)(=O)c1ccc(Cl)cc1 | 0 | -5% | 0% | ? | 0% | -3
O=C(N/N=C\c1cc([N+](=O)[O-])ccc1N1CCCC1)c1ccccn1 | 22* | 3% | ? | -18% | -1% | 48*
CCc1ccccc1-n1c(SCC(=O)c2c(N)n(C3CC3)c(=O)[nH]c2=O)nnc1N1CCOCC1 | / | / | -10% | ? | 1% | /
COCCNc1nnc(SCC(=O)NNC(=O)c2ccccc2)s1 | -1 | 6% | 15% | 18% | 1% | -1
CCOC(=O)c1[nH]c(C)c(C(=O)OCc2ccccc2F)c1C | 12* | 11% | -15% | -26% | 6% | 25
CC(=O)c1cccc(NC(=S)N2CCN(c3ccccn3)CC2)c1 | 10 | 8% | -1% | -20% | -5% | 3
Cc1cccc(OCC(=O)NCCCNC(=O)c2ccco2)c1 | 2 | 26% | -28% | -16% | 8% | -13
COc1cc(-c2nc(-c3ccc4c(c3)-c3ccccc3S4(=O)=O)c(-c3ccccc3)[nH]2)cc(OC)c1OC | 6 | 28% | 1.9µM* | 2% | 2% | 33
CCN(CC)c1ccc(/C=N/NC(=O)c2ccc3nc[nH]c3c2)c(O)c1 | -3 | -4% | ? | ? | 3.2µM* | 16
CC(=C/c1ccccc1)/C=N/NC(=O)CSc1nc(C)cc(C)n1 | 10 | -9% | 8% | 2% | -21% | -13
COc1ccc(/C=C/C(=O)c2c(O)ccc3c(C)cc(=O)oc23)cc1 | -3 | 6% | 10µM* | i | 27% | -8
Cc1cccc(OCCNc2cc(N3CCOCC3)ccc2[N+](=O)[O-])c1 | 30* | -12% | ? | ? | 17% | 26*
O=C(NN=C1CCCC1)C1COc2ccccc2O1 (centres undefined) | 12 | / | -19% | ? | -1% | -2
CCCCOc1ccc(/C=C/C(=O)NC2=Nc3ccccc3NC(C)=C2C(=O)OCC)cc1OC | 15 | / | ? | 10µM* | 2% | 19
